# Measurements published in PubChem BioAssay (Tox21).
# Where “and” joins values, the source holds several entries; their conditions need not be identical. Equal values may be shown once. Results filed as inconclusive are left out. Entries that show only a call come without a potency. Some structures have more than one record in an assay (separate samples or runs), and their calls can disagree. Calls of active or inactive are those of the source. Unless noted, calls follow the shape of the dose curve; as a rule, active = well fitted curve in the direction sought with a large enough effect in the repeat runs; inconclusive = weak or mixed curves; inactive = no such curve, though single readings can be large; an effect the other way counts as inactive or inconclusive.
# Experiments:
# [1] = qHTS assay to test for compound auto fluorescence at 535 nm (green) in HEK293 cells (AID 720680)
# [2] = qHTS assay to test for compound auto fluorescence at 460 nm (blue) in HEK293 cell free culture (AID 720681)
# Method in brief: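 Blue fluorescence (Ex 405/Em 460 nm, triamterene-equivalent) was read immediately after pin transfer of compound or DMSO into medium (DMEM, 10% FBS) without cells.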
# [3] = qHTS assay to test for compound auto fluorescence at 535 nm (green) in HEK293 cell free culture (AID 720682)
# Method in brief: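 Compounds were pin-transferred into cell-free DMEM with 10% FBS, and green fluorescence was read at excitation 485 nm and emission 535 nm. Intensities were expressed as fluorescein-equivalent values.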
# [4] = qHTS assay to test for compound auto fluorescence at 590 nm (red) in HEK293 cell free culture (AID 720683)
# Method in brief: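 Red-channel autofluorescence of compounds in culture medium (DMEM, 10% FBS), no cells, measured at 540/590 nm. Rose Bengal sodium is the reference fluorophore for equivalence.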
# [5] = qHTS assay to test for compound auto fluorescence at 590 nm (red) in HepG2 cell free culture (AID 720684)
# Method in brief: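 Steps: dispense MEM/10% FBS medium, no cells; pin compound or DMSO vehicle; read red channel, Ex/Em 540/590 nm. Output given as Rose Bengal sodium equivalents.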
# [6] = qHTS assay to test for compound auto fluorescence at 460 nm (blue) in HepG2 cell free culture (AID 720685)
# Method in brief: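 Compound (23 nL) or DMSO pinned into cell-free MEM with 10% FBS; blue fluorescence read at 405/460 nm excitation/emission, expressed as auto-fluorescence equivalency to triamterene.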
# [7] = qHTS assay to test for compound auto fluorescence at 535 nm (green) in HepG2 cell free culture (AID 720686)
# [8] = qHTS assay to test for compound auto fluorescence at 460 nm (blue) in HepG2 cells (AID 720687)
# Method in brief: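 Blue-channel autofluorescence (Ex/Em 405/460 nm, triamterene-equivalent) was measured after 1 hr compound exposure at 37 C, 5% CO2. Cells were HepG2, plated overnight at 37 C in MEM plus 10% FBS.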
# [9] = qHTS assay to identify small molecule antagonists of the glucocorticoid receptor (GR) signaling pathway - cell viability counter screen (AID 720693); also: nearly all actives have a fitted effect of over 55% in size
# [10] = qHTS assay to identify small molecule antagonists of the androgen receptor (AR) signaling pathway - cell viability counter screen (AID 743033; also: nearly all actives have a fitted effect of over 45% in size; also: potency is read from the fitted curve at half-maximal effect)
# [11] = qHTS assay to identify small molecule antagonists of the androgen receptor (AR) signaling pathway using the MDA cell line - cell viability counter screen (AID 743041; also: nearly all actives have a fitted effect of over 45% in size)
# Method in brief: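 Cells were plated at 3,000 per well and left 5 h. Compounds in DMSO were then pinned in, followed by R1881. After 16 h at 37C, CellTiter-Fluor fluorescence gave viability.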
# [12] = qHTS assay for identifying genotoxic compounds that show differential cytotoxicity against isogenic chicken DT40 cell lines with known DNA damage response pathways - wild type cell line (AID 743012); also: nearly all actives have a fitted effect of over 60% in size; also: potency is read from the fitted curve at half-maximal effect
# Method in brief: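 Quantitative HTS on parental DT40 cells: 40 h compound treatment at 37 C/5% CO2, with viability then determined by CellTiter-Glo luminescence. Values serve as the DNA repair-proficient reference for differential cytotoxicity.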
# [13] = qHTS assay for identifying genotoxic compounds that show differential cytotoxicity against isogenic chicken DT40 cell lines with known DNA damage response pathways - Rad54/Ku70 mutant cell line (AID 743015); also: nearly all actives have a fitted effect of over 60% in size; also: potency is read from the fitted curve at half-maximal effect
# [14] = target: Glucocorticoid receptor (Homo sapiens) (UniProt P04150); experiment: qHTS assay to identify small molecule agonists of the glucocorticoid receptor (GR) signaling pathway (AID 720691; active = well fitted activation curve with a large enough effect in the signal ratio in the repeat runs, not every such curve was filed as active; the % refers to the signal ratio); conditions: GR-bla HeLa, beta-lactamase reporter ratio, 18 h; activation: at 62.4 µM (top of the series)
# Glucocorticoid receptor (Homo sapiens), sequence (P04150 whole entry, looked up): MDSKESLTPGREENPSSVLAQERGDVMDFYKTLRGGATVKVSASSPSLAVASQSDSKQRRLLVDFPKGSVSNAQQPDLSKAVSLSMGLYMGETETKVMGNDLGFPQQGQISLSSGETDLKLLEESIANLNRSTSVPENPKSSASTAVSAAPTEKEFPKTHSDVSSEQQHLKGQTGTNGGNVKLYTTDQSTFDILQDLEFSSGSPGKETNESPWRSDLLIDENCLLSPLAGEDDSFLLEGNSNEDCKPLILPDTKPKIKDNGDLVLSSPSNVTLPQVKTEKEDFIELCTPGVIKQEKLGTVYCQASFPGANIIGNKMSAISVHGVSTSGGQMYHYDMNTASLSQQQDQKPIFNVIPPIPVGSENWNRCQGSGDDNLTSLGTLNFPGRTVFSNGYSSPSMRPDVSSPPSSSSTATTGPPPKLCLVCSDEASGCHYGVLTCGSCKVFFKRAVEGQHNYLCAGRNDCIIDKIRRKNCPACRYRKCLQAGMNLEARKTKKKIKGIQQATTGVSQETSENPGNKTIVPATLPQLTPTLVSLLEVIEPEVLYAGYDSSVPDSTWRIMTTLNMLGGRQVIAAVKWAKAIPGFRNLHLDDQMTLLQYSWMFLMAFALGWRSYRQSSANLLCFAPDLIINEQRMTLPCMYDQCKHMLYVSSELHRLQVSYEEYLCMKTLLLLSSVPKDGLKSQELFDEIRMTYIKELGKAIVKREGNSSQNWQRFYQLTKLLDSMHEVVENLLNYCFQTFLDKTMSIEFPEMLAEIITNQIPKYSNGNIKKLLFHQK
# Method in brief: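 Beta-lactamase reporter activity, read as fluorescence intensity, was measured in GR-bla HeLa cells exposed to compounds for 18 h at 37 C and then loaded with LiveBLAzer B/G FRET substrate for 2 h at room temperature.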
# [15] = qHTS assay for identifying genotoxic compounds that show differential cytotoxicity against isogenic chicken DT40 cell lines with known DNA damage response pathways - Rev3 mutant cell line (AID 743014); also: potency is read from the fitted curve at half-maximal effect; nearly all actives have a fitted effect of over 55% in size
Structure (SMILES),outcome [1],outcome [2],outcome [3],outcome [4],outcome [5],outcome [6],outcome [7],outcome [8],outcome [9],Potency [10],Potency [11],Potency [12],Potency [13],Potency [14],Potency [15]
COc1ccc2cc([C@H](C)C(=O)O)ccc2c1,inactive,inactive,inactive,inactive,inactive,inactive,inactive,inactive,inactive,inactive,inactive,,,,
CCCCCCCCCCCCS,inactive,inactive,inactive,inactive,inactive,inactive,inactive,inactive,inactive,inactive,,inactive,inactive,,
Oc1cccc2ccccc12,inactive,inactive,inactive,inactive,inactive,inactive,inactive,inactive,inactive,inactive,inactive,inactive,inactive,inactive,
C=C(C)C(=O)O[C@H]1C[C@@H]2CC[C@@]1(C)C2(C)C,inactive,inactive,inactive,inactive,inactive,inactive,inactive,inactive,inactive,inactive,inactive,inactive,inactive,,
CSCCC=O,inactive,inactive,inactive,inactive,inactive,inactive,inactive,inactive,inactive,inactive,,inactive,inactive,inactive,
C[C@H]1C[C@H]2[C@@H]3CCC4=CC(=O)C=C[C@]4(C)[C@@]3(F)[C@@H](O)C[C@]2(C)[C@@]1(O)C(=O)CO,inactive,inactive,inactive,inactive,inactive,inactive,inactive,inactive,inactive,inactive,inactive,inactive,inactive and 68.6 µM (active),,27.3 µM (active)
C#C[C@]1(O)CC[C@H]2[C@@H]3CCC4=CC(=O)CC[C@@H]4[C@H]3CC[C@@]21C,inactive,inactive,inactive,inactive,inactive,inactive,inactive,inactive,,inactive,inactive,inactive and 30.6 µM (active),27.3 µM (active),inactive,
OCCOCCN1CCN(C2=Nc3ccccc3Sc3ccccc32)CC1,inactive,inactive,inactive,inactive,inactive,inactive,inactive,inactive,inactive,inactive and 26.8 µM (active),inactive,29.8 µM (active) and 8.41 µM (active),26.6 µM (active),,
O=S(=O)(O)c1ccc2ccccc2c1,inactive,inactive,inactive,inactive,inactive,inactive,inactive,inactive,inactive,inactive,inactive,inactive and 54.6 µM (active),inactive and 54.6 µM (active),,
Cc1occc(=O)c1O,inactive,inactive,inactive,inactive,inactive,inactive,inactive,inactive,inactive,inactive,inactive,inactive,inactive,,
